Hits are enriched below; roughly 19% of the tested compounds scored in any of these assays.
HT1080NT lethal: kills 2HG-producing HT-1080-NT fibrosarcoma cells; AID 686970; 1.6% of 360,000 active; HT-1080-NT fibrosarcoma viability, CellTiter-Glo ATP luminescence, 48 h; Potency, µM (top dose mostly 46.1 µM), for the others: top-dose activity, negative = less viability, most hits filed as cytotoxic;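 further: NT is the 2HG producing partner of a matched IDH1 knockdown line; 0% = DMSO-treated cells and -100% = media-only wells without cells; nearly all actives have a fitted effect of over 55% in size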
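Viability of the 2HG-overproducing fibrosarcoma line after 48 hours of compound exposure at 37 degrees C was determined by luminescence with CellTiter-Glo, and concentration-effect curves were then fitted and categorized.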
DT40 TDP1 no CPT: qHTS for Inhibitors of human tyrosyl-DNA phosphodiesterase 1 (TDP1): qHTS in cells in absence of CPT; DT40 Tdp1-/- hTDP1 cells, no CPT, ATP luminescence, 48 h; Potency, µM (top dose mostly 46.2 µM), for the others: at the highest dose activity change, negative = growth inhibition, usual class: inhibitors; 15% of 420,000 active; AID 686978, 2013; further: nearly all actives have a fitted effect of over 55% in size
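A cellular qHTS used chicken DT40 cells lacking endogenous Tdp1 but carrying stably transfected human TDP1. Compounds were applied without camptothecin, and cell growth kinetics were judged by ATP-dependent luminescence after ≥48 hr.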
TDP1 cell CPT: DT40-hTDP1 cell growth loss with CPT | chicken DT40 Tdp1-/-;hTDP1 cells + 20 nM CPT, ATP luminescence, 48 h | 12% of 420,000 active | Potency, µM (top dose mostly 46.2 µM), inactives show top-dose activity change, negative = growth inhibition, most hits filed as inhibitors; further: nearly all actives have a fitted effect of over 55% in size
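Chicken DT40 Tdp1-/- cells complemented with human TDP1, 400 cells/well, exposed to compounds plus 20 nM camptothecin for at least 48 h at 37 C; viability read as ATP content by CellTiter-Glo luminescence.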
KB-V1 MDR tox: KB-V1 MDR subline cytotoxicity | KB-V1 MDR cells viability, CellTiter-Glo, 72 h | Potency, µM (titrated, usually from 46.1 µM), actives largely listed as cytotoxic | 3.4% of 400,000 active; further: nearly all actives have a fitted effect of over 60% in size
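Cytotoxicity via CellTiter-Glo luminescence after 72 h compound exposure at 37 degrees C. Cells: drug-selected KB-V1 line, DMEM phenol-red free plus 10% FBS. Compounds tested at multiple concentrations; normalized data fitted to concentration-effect curves.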
HT1080 IDH1KD tx: toxicity to HT-1080 IDH1 knockdown cells (counter line). HT-1080 IDH1 knockdown viability, ATP luminescence, 48 h. Potency, µM (doses to about 46.1 µM), without a hit: top-dose activity, negative = toxicity, usual class: cytotoxic. 2% of 360,000 active. AID 686971;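 further: 0% = DMSO wells and -100% = cell-free medium wells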
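Assay cells: HT-1080 with IDH1 knockdown, 750 per well, RPMI/5% FBS. Exposure: 48 h at 37 °C following 2 h pre-incubation. Read: CellTiter-Glo luminescence; fitted concentration-response, curve class assigned.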
KB-3-1 tox: kills parental KB-3-1 adenocarcinoma cells; KB-3-1 viability, CellTiter-Glo ATP luminescence, 72 h; Potency, µM (doses to about 46.1 µM), hits mostly cytotoxic; 1.4% of 400,000 active; AID 1347075; further: nearly all actives have a fitted effect of over 60% in size
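KB-3-1 cells, DMEM (no phenol red) + 10% FBS; compound by pin transfer, 72 h, 37 °C. Readout: CellTiter-Glo luminescence after 10 min. Data normalized, curve-fitted.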
Starred values were filed as active, the others as inactive; i = inactive; ? = inconclusive; . = not tested or not shown; [ ] = another dose, or the depositor's remark. The call rests on the fitted dose curve; in most records, active means well fitted curve in the direction sought with a large enough effect; inconclusive means small, poorly fitted or top-dose-only effect, or another doubt; inactive means no such curve, though single readings can be large; an effect the other way counts as inactive or inconclusive. Unless noted, on the % scale 0 is the no-effect control and ±100 the full control effect; potency means the concentration at half of the fitted maximal effect.

SMILES | HT1080NT lethal | DT40 TDP1 no CPT | TDP1 cell CPT | KB-V1 MDR tox | HT1080 IDH1KD tx | KB-3-1 tox
Cc1nc(Nc2nc(-c3ccccc3)cc(=O)[nH]2)nc2ccccc12 | ? | 16µM* | 21µM* | ? | 18µM* | ?
CCOC(=O)c1c(-c2ccccc2)csc1NC(=O)c1ccc(S(=O)(=O)N2CC(C)OC(C)C2)cc1 (stereo not given) | 1% | ? | -15% | ? | -2% | i
CCCCN(CCCNC(=O)c1cc(Nc2cccc(SC)c2)nc2ccccc12)Cc1ccccc1 | . | 4.1µM* | 6.5µM* | . | . | .
N#CCSc1nnc(COc2cccc3ccccc23)n1-c1ccccc1 | ? | 21µM* | 16µM* | 16µM* | ? | 16µM*
CCCn1c2ccccc2c2cnn(CC(=O)NCCc3ccccc3)c(=O)c21 | . | ? | 23µM* | . | . | .
Cc1cc(/C=C(\C#N)C(=O)N2CCCCC2)cc(C)c1O | 16µM* | 26µM* | 18µM* | ? | 18µM* | 16µM*
CCOC(=O)/C=C1\CN(CCC(C)C)S(=O)(=O)c2ccccc21 | 9% | ? | -5% | i | 8% | i
O=C(/C=C/c1ccccc1)Nc1cccc(C(=O)NCCc2ccccc2)c1 | -16% | ? | ? | i | ? | i
CCc1nc(CN(C)C(=O)C2CCC(=O)N(Cc3cccc(F)c3)C2)no1 (stereo not given) | 9% | 18% | 1% | i | 12% | i
O=C(C1CCCN1S(=O)(=O)c1ccc(Cl)c(Cl)c1)N1CCCCC1 (stereo not given) | 9% | 16µM* | 18µM* | i | 1% | i
CN(CC(=O)Nc1cccc(F)c1)C(=O)c1cc([N+](=O)[O-])ccc1N1CCCCC1 | 1% | 29µM* | ? | i | 0% | i
COc1ccc(-c2coc3c(C(=O)NCC4CCOCC4)cccc23)c(C)c1 | ? | 10µM* | 10µM* | ? | -15% | i
Cc1ccc(C(=O)Nc2ccccc2C(=O)NCc2ccco2)cc1S(=O)(=O)N1CCCCC1 | -12% | 16µM* | ? | ? | -9% | i
Nc1nc(N)c2cc(Sc3ccc4ccccc4c3)ccc2n1 | 8.2µM* | 8.2µM* | 18µM* | i | 5.8µM* | 21µM*
Cc1sc2ncn(CC(=O)N3CCN(c4ccccc4)CC3)c(=O)c2c1S(=O)(=O)N1CCOCC1 | 7% | ? | 18% | i | 8% | i
Cc1ccc(C(=O)CCS(=O)(=O)c2ccc(F)cc2)cc1 | 1% | 2.9µM* | 4.6µM* | i | -15% | ?
CC(C)(C)C1CCC2(CC1)SCC(=O)N2c1ccccc1 (stereo not given) | -1% | ? | ? | i | -5%[9.24 µM] | i
Cc1nc2ccccn2c1C(=O)NNC(=S)Nc1ccccc1 | 0% | -7% | 5% | i | 15% | i
N#Cc1ccccc1NC(=O)Nc1cccs1 | 7% | -2% | -23% | i | -11% | i
Cc1nn(-c2ccc(F)cc2)c(Cl)c1C(=O)OC(C)C(=O)N(C)C1CCCCC1 (stereo not given) | -12% | 12µM* | ? | i | -12% | ?
O=C(Cn1nnc(-c2ccccc2)c1COc1ccc2ccccc2c1)NCC1CC1 | -9% | ? | 18µM* | i | -5% | i
CCN(CC)CCNC(=O)c1cc2cc(Br)ccc2s1 | ? | ? | -27% | ? | ? | i
COc1ccc(C(C(=O)NC2CCCC2)N(C(=O)Cc2cccs2)C2CC2)cc1OC (stereo not given) | 2% | -2% | 10% | i | 8% | i
O=C(c1cc2cc(Cl)ccc2[nH]1)N1CCc2ccccc2C1 | 15% | -46% | ? | i | 7% | i
Cc1ccc(-c2nnc(CSc3nnc(COc4cccc5ccccc45)n3-c3ccccc3)o2)cc1 | -16% | ? | ? | 2.1µM* | ? | ?
SMILES | HT1080NT lethal | DT40 TDP1 no CPT | TDP1 cell CPT | KB-V1 MDR tox | HT1080 IDH1KD tx | KB-3-1 tox
CCOc1ccc(-n2c(SCC(N)=O)nc3c([nH]c4ccccc43)c2=O)cc1 | -13% | ? | 13µM* | i | ? | i
Cc1nnc(N2CCN(c3ccccc3F)CC2)c2c1nnn2Cc1ccccc1 | . | 16µM* | ? | i | . | i
CNC(=S)N(CCc1c(C)[nH]c2ccccc12)Cc1cccnc1 | -2% | ? | -26% | i | 0% | ?
CCCN(Cc1cccs1)C(=O)Nc1cc(C)cc(C)c1 | . | ? | 26µM* | i | . | i
CCC(=O)N1CCCc2cc(S(=O)(=O)Nc3ccc(C)c(C)c3)ccc21 | . | 18µM* | 23µM* | ? | . | i
CCC(C)NC(=O)c1ccccc1NC(=O)C1COc2ccccc2O1 (stereo not given) | 4% | ? | -25% | ? | 0% | i
O=C(c1cccs1)N1CCN(S(=O)(=O)c2ccccc2)CC1 | 8% | 1% | -15% | i | -5% | i
O=Cc1cccnc1SCc1ccccc1 | ? | 1.5µM* | 2.3µM* | 15µM* | ? | ?
c1ccc(-c2cccc(N3CCCC4(CCNCC4)C3)c2)cc1 | . | 21µM* | 12µM* | . | . | .
COc1cc2nc(CN3CCC(C(O)(c4ccccc4)c4ccccc4)CC3)[nH]c(=O)c2cc1OC | -19% | 18µM* | ? | i | 8% | i
COc1ccc(-c2noc(CSc3nnc(CCc4ccccc4)n3-c3ccccc3)n2)cc1OC | ? | 16µM* | 15µM* | 23µM* | ? | i
COc1cccc(NC(=O)CSc2ncc(S(=O)(=O)c3ccc(C)c(C)c3)c(=O)[nH]2)c1 | . | . | . | i | . | i
CC(O)(c1ccccc1)c1nc(-c2ccc(F)c(Cl)c2)cs1 (stereo not given) | ? | ? | ? | i | ? | i
COc1cc(OC)c(C(=O)c2ccccc2[N+](=O)[O-])c(OC)c1 | 4% | -20% | 24% | i | 10% | i
COc1ccc(NCc2cc3cc4c(cc3n(CC(=O)Nc3ccccc3)c2=O)OCO4)cc1 | . | 4.1µM* | 5.2µM* | . | . | .
Nc1nnn(CC(=O)N/N=C/c2cn[nH]c2-c2ccccc2)n1 | -1% | -10% | 4% | i | -6% | i
CCOc1cc(CNc2ccc(N3CCCCC3)cc2)cc(Br)c1OCC(=O)NC(C)(C)C | -11% | 16µM* | ? | 15µM* | -5% | i
CC(C)C(NC(=O)c1ccco1)C(=O)OCc1cc([N+](=O)[O-])cc2c1OCOC2 (stereo not given) | 9% | ? | ? | ? | 4% | i
CCc1ccccc1N(C)S(=O)(=O)c1cc(-c2cc(C)no2)ccc1OC | ? | ? | 13µM* | i | ? | ?
